About 64,000 (15%) of roughly 420,000 compounds were called active. Roughly 27% stayed inconclusive and do not appear here. The call rests on the fitted dose curve; in most records, active means well fitted inhibition curve with a large enough effect; inconclusive means small, poorly fitted or top-dose-only effect; inactive means flat fitted curve, though single readings scatter. Not all results are given here.
Test: qHTS for Inhibitors of human tyrosyl-DNA phosphodiesterase 1 (TDP1): qHTS in cells in absence of CPT; further: nearly all actives have a fitted effect of over 55% in size
Conditions: DT40 Tdp1-/- hTDP1 cells, no CPT, ATP luminescence, 48 h; activity change, negative = growth inhibition: at 46.2 µM (top of the series)
Outline: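 Growth kinetics read by CellTiter-Glo luminescence after ≥48 hr at 37 °C. Cells: DT40 Tdp1-/- stably carrying human TDP1, 400 per well, compound exposure in the absence of CPT (DMSO vehicle).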
On the % scale 0 is the no-effect control and ±100 the full control effect; potency means the concentration at half of the fitted maximal effect.

| Structure (SMILES) | activity change, negative = growth inhibition | Potency |
| --- | --- | --- |
| O=C(c1ncn2c1c(=O)[nH]c1ccccc12)N1CCc2ccccc2C1 | -20.7% (inactive) | – |
| CCOc1cccc2cc(-c3cn4c(n3)sc3cc(C)ccc34)c(=O)oc12 | 0.207% (inactive) | – |
| Cc1nc(-c2ccc(Cl)cc2)sc1C1(C)CC(c2ccccc2F)=NO1 (stereo not given) | -11.9% (inactive) | – |
| CC(=O)NN1C(=O)c2ccccc2NC1c1ccccc1 (stereo not given) | – | inactive |
| COc1ccccc1-c1nc(NCCNC(C)=O)c2ccccc2n1 | 15.7% (inactive) | – |
| O=C(Nc1cccc2ncccc12)c1ccc(-c2ccc(Cl)cc2Cl)o1 | – | 20.6 µM (active) |
| Cc1nnnn1/C(=C\c1ccccc1)C(=O)OCC(=O)N1CC2(C)CC1CC(C)(C)C2 (stereo not given) | – | 14.6 µM (active) |
| CCC1CCCCN1S(=O)(=O)Cc1ccccc1Cl (stereo not given) | -27.8% (inactive) | – |
| Cc1nnc(NCCO)c2ccccc12 | -3.13% (inactive) | – |
| COc1ccc(-n2nnnc2SCC(=O)Nc2ccccc2)cc1 | -28.3% (inactive) | – |
| CC(Oc1cccc(Cl)c1)C(=O)Nc1ccc(S(=O)(=O)Nc2ncccn2)cc1 (stereo not given) | -0.0684% (inactive) | – |
| COc1ccc(C2CC(=O)Nc3sc(=N)c4c(N)c(C#N)c(N)nc4c32)cc1OC (stereo not given) | -15.6% (inactive) | – |
| CC(=O)c1c(C)n([O-])c2ccccc2[n+]1=O | 2.08% (inactive) | – |
| COC(=O)Cc1csc(Nc2c(C)n(C)n(-c3ccccc3)c2=O)n1 | 0.65% (inactive) | – |
| CCOc1ccc(S(=O)(=O)Nc2ccc(OC)nc2)cc1 | – | 23.1 µM (active) |
| Cc1cc(C)cc(C(=O)NCC(=O)OCC(=O)N2CCCCC2)c1 | 0.237% (inactive) | – |
| O=c1nc(N/N=C/c2ccco2)cn[nH]1 | -3.94% (inactive) | – |
| Cc1ccc2nsnc2c1S(=O)(=O)N1CCCC1C(=O)O (stereo not given) | -2.15% (inactive) | – |
| Cc1ccc(NC(=O)c2ccc(Cl)nc2)cc1S(=O)(=O)N1CCOCC1 | – | 8.2 µM (active) |
| O=S(=O)(c1ccc(F)cc1)N1CCN=C1SCc1cccc(F)c1 | -19.7% (inactive) | – |
| COC(=O)c1cccc(Cn2nnc3sc4c(c3c2=O)CCC(C(C)(C)C)C4)c1 (stereo not given) | – | 18.4 µM (active) |
| C=CCSc1nc2c(c(=O)[nH]1)C(C(C)C)C(C#N)=C(N)O2 (stereo not given) | -1.99% (inactive) | – |
| CCc1nc2c(OCc3ccc(Cl)cc3Cl)cccn2c1N(C)C(=O)C(C)C | – | 8.2 µM (active) |
| COc1ccc(NC2CCCN(C(=O)c3ccccc3-c3ncc[nH]3)C2)cc1 (stereo not given) | -7.25% (inactive) | – |
| CCOc1cccc(NC(=O)c2ccc(F)c(S(=O)(=O)N(CC)c3cccc(C)c3)c2)c1 | – | 25.9 µM (active) |

| Structure (SMILES) | activity change, negative = growth inhibition | Potency |
| --- | --- | --- |
| Cc1cc(C)cc(NS(=O)(=O)c2ccc(F)cc2)c1 | -29.8% (inactive) | – |
| CC(C)/C=N/NC(=O)c1cc(Br)ccc1O | -12.7% (inactive) | – |
| COc1ccc2ccccc2c1CNCc1ccccn1 | -28.3% (inactive) | – |
| CCCc1nn2c(=O)cc(CSCC(=O)Nc3cccc(C)c3)nc2s1 | 18.6% (inactive) | – |
| CCOC(=O)c1c(N)sc2c1CCCC2=O | -23.7% (inactive) | – |
| COc1ccc(Cl)cc1NS(=O)(=O)c1cccc(C(=O)NCC2CCCO2)c1 (stereo not given) | -28% (inactive) | – |
| CCCNC(=O)c1ccccc1NC(=O)CSCc1ccc(OC)cc1 | -8.44% (inactive) | – |
| CCC1Oc2ccc(Cl)cc2N(CC(=O)O)C1=O (stereo not given) | -17.8% (inactive) | – |
| NS(=O)(=O)c1ccc(CCNC(=O)Nc2ccc(Cl)cc2)cc1 | -22.3% (inactive) | – |
| CC(=O)NC(CC(=O)Nc1ccc(S(=O)(=O)N2CCOCC2)cc1)c1ccccc1 (stereo not given) | -0.105% (inactive) | – |
| CCOC(=O)c1cnc(-n2nc(C)cc2C)nc1Nc1cccc(C(C)=O)c1 | – | 8.2 µM (active) |
| CC1(C)CC(=O)NC=C(c2ccccc2)C1 | -2.86% (inactive) | – |
| COc1ccc(/C(C)=N/NC(=O)c2ccc3nc[nH]c3c2)cc1 | 1.6% (inactive) | – |
| CCOC(=O)C1=C(C)N=c2s/c(=C\C(=O)OC)c(=O)n2C1c1ccc(OC)cc1 (stereo not given) | -18.9% (inactive) | – |
| COc1ccccc1CN1CCC(CNC(=O)c2cnn(-c3ccccc3Cl)c2C2CCN(C(=O)OC(C)(C)C)CC2)CC1 | – | 8.2 µM (active) |
| COCCNc1ncnc2c1ncn2[C@H]1CN(Cc2ccc(OC)cc2)C[C@@H](CO)O1 | -11.2% (inactive) | – |
| CCC(=O)NCCc1nc2ccccc2n1CC | -1.27% (inactive) | – |
| CCNC(=O)C1(C)CCN(C(=O)c2ccccc2)C1 (stereo not given) | -2.76% (inactive) | – |
| CCOc1ccc(CC(=O)NC2CCN(Cc3ccccc3)CC2)cc1 | -0.44% (inactive) | – |
| N=c1c2c3c(sc2ncn1N)CCCC3 | -20.3% (inactive) | – |
| COc1ccc(/C=N/NC(=O)c2ccc3c(c2)OCCO3)c(OC)c1 | -0.934% (inactive) | – |
| Nc1nc(O)c(CC(=O)O)s1 | -6.12% (inactive) | – |
| Cc1c(C(=O)Nc2cccc(S(=O)(=O)N3CCOCC3)c2)oc2ccccc12 | – | 20.6 µM (active) |
| CCOC(=O)/C(C#N)=C/c1ccc(N2CCCCC2)cc1 | 3.19% (inactive) | – |
| COCCNC(=O)c1ccccc1NS(=O)(=O)c1ccc(C)c([N+](=O)[O-])c1 | -13.7% (inactive) | – |

Reference: PubChem BioAssay AID686978 (National Center for Advancing Translational Sciences (NCATS), 2013)
